Assay results from PubChem BioAssay (Tox21).
Inconclusive results are not listed. Active and inactive are the calls of the source. Unless noted, calls follow the shape of the full dose curve.

Legend:
[1] = Nuclear factor erythroid 2-related factor 2/antioxidant responsive element (Nrf2/ARE) small molecule agonists: qHTS cell viability counter screen in human keratinocytes (AID 1919968; active = well fitted curve in the direction sought with a large enough effect in the repeat runs; an effect the other way counts as inactive or inconclusive; also: nearly all actives have a fitted effect of over 55% in size; also: potency is read from the fitted curve at half-maximal effect)
Method in brief: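 KeratinoSens cells (HaCaT keratinocytes stably carrying an ARE-luciferase reporter) were seeded at 1,500 cells/well and rested 5 h at 37 C/5% CO2. They were then exposed to compounds in DMSO for 23 h. Viability was read by CellTiter-Fluor fluorescence after 1 h.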

[2] = target: Gonadotropin-releasing hormone receptor (Homo sapiens) (UniProt P30968); experiment: Human gonadotropin-releasing hormone receptor (GnRHR) small molecule agonists, calcium flux assay in GnRHR-HEK293 cells (AID 1920063); also: nearly all actives have a fitted effect of over 35% in size
Gonadotropin-releasing hormone receptor (Homo sapiens), sequence (P30968 whole entry, looked up): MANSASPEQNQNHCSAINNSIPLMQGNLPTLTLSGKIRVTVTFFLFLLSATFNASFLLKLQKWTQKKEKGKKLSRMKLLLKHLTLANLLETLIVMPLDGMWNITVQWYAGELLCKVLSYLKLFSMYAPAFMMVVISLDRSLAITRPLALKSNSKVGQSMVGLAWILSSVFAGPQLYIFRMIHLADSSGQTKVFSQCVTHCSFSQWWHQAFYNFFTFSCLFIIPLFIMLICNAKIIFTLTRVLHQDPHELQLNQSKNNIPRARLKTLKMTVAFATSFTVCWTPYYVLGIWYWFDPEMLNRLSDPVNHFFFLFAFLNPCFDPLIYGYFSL
Method in brief: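 HEK293 cells stably expressing human GnRHR were plated 18 h at 37 °C, loaded with calcium dye 1 h at 37 °C, then given compound in agonist mode; fluorescence (Ex/Em 480/540) read kinetically for 3 min at 1 s intervals.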

[3] = target: KiSS-1 receptor (Homo sapiens) (UniProt Q969F8); experiment: Human kisspeptin (KISS1R) small molecule agonists, calcium flux assay in KISS1R-HEK293 cells (AID 1920064; active = well fitted curve in the direction sought with a large enough effect in the repeat runs; an effect the other way counts as inactive or inconclusive)
KiSS-1 receptor (Homo sapiens), sequence (Q969F8 whole entry, looked up): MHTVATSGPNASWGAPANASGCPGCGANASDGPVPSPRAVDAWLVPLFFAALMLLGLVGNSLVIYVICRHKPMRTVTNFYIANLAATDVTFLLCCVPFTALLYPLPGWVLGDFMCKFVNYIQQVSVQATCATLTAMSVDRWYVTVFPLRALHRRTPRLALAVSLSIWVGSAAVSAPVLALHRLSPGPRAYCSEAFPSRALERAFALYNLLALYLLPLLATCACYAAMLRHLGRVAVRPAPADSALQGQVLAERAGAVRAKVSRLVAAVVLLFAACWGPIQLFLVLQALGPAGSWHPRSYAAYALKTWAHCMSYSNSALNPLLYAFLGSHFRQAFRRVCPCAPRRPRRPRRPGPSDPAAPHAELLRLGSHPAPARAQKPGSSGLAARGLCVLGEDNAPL
Method in brief: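 HEK293 cells stably expressing human KISS1R were plated 18 h at 37 °C, loaded with calcium dye for 1 h at 37 °C, then given compound by pin tool. Fluorescence (Ex/Em 480/540) was read kinetically for 3 min.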

[4] = G protein-coupled receptor (GPCR) small molecule agonists, calcium flux assay: HEK293 wild type cell line counter screen (AID 1920065)
Method in brief: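 Cells were plated and cultured 18 h at 37 C/5% CO2, then loaded with calcium dye for 1 h at 37 C. Compounds in DMSO were pin-transferred in agonist mode, and fluorescence (Ex/Em 480/540) was read kinetically for 3 min at 1 s intervals.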

[5] = p53 small molecule agonists, cell-based qHTS assay with human liver microsomes: qHTS cell viability counter screen (AID 1963579); also: nearly all actives have a fitted effect of over 45% in size; also: potency is read from the fitted curve at half-maximal effect
Method in brief: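 Viability of p53RE-bla cells is measured as CellTiter-Glo luminescence following a 16 h, 37 C incubation with compound, liver microsomes from human donors and NADPH.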

[6] = p53 small molecule agonists, cell-based qHTS assay: qHTS cell viability counter screen (AID 1963581); also: nearly all actives have a fitted effect of over 45% in size
Method in brief: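 p53RE-bla HCT-116 cells were exposed to compounds for 16 h at 37 C; after the beta-lactamase FRET read in the same wells, CellTiter-Glo was added and luminescence (intracellular ATP) read after 30 min at room temperature.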

[7] = target: 5-hydroxytryptamine receptor 2A (Homo sapiens) (UniProt P28223); experiment: 5-hydroxytryptamine receptor 2A (HTR2A) small molecule antagonists, cell-based qHTS assay (AID 1963586); also: nearly all actives have a fitted effect of over 45% in size
5-hydroxytryptamine receptor 2A (Homo sapiens), sequence (P28223 whole entry, looked up): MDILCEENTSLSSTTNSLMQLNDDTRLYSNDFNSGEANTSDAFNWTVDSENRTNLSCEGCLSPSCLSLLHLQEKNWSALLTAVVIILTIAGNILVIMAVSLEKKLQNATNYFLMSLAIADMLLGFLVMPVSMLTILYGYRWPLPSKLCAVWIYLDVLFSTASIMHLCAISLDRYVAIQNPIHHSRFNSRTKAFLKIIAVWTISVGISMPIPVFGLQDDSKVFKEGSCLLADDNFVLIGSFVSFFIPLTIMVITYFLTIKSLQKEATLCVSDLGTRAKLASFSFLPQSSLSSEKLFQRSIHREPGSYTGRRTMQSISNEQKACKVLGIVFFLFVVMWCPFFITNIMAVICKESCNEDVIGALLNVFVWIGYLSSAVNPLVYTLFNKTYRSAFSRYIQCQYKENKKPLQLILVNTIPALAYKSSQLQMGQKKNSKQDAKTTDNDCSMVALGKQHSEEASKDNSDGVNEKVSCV
Method in brief: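 Antagonist-mode intracellular calcium assay: DOI (4 nM) added after 5 min compound pre-incubation at room temperature to dye-loaded HTR2A-CHO cells. Fluorescence followed for 3 min, sampled every second.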

[8] = target: 5-hydroxytryptamine receptor 2A (Homo sapiens) (UniProt P28223); experiment: 5-hydroxytryptamine receptor 2A (HTR2A) small molecule agonists, cell-based qHTS assay (AID 1963587); also: nearly all actives have a fitted effect of over 30% in size
Method in brief: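 Kinetic calcium-flux fluorescence (2 min, 1 sec intervals) after compound addition in agonist mode. HTR2A-CHO cells were cultured 18 h, then dye-loaded 1 h at 37 C.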

[9] = target: Muscarinic acetylcholine receptor M1 (Homo sapiens) (UniProt P11229); experiment: Cholinergic receptor muscarinic 1 (CHRM1) small molecule antagonists, cell-based qHTS assay (AID 1963588); also: nearly all actives have a fitted effect of over 40% in size
Muscarinic acetylcholine receptor M1 (Homo sapiens), sequence (P11229 whole entry, looked up): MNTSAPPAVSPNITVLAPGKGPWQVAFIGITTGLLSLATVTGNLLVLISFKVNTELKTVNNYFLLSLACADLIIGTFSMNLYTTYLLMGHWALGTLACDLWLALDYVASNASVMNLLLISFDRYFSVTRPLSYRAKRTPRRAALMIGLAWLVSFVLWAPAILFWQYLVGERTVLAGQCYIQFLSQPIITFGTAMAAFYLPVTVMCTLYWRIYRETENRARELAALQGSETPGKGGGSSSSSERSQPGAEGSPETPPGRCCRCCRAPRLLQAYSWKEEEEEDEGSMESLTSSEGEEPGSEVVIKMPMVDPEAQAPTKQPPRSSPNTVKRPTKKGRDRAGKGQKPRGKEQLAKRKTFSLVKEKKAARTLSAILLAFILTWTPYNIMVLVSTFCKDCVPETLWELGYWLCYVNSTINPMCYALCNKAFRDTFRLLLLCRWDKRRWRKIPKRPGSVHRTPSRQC
Method in brief: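 CHRM1-CHO calcium-flux assay, antagonist mode. Cells were seeded 18 h, dye-loaded 1 h at 37 C and given compound for 5 min at RT, then acetylcholine was added at 50nM. FDSS fluorescence was read 3 min; 15 concentrations, three runs.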

[10] = target: Muscarinic acetylcholine receptor M1 (Homo sapiens) (UniProt P11229); experiment: Cholinergic receptor muscarinic 1 (CHRM1) small molecule agonists, cell-based qHTS assay (AID 1963589); also: nearly all actives have a fitted effect of over 35% in size
Method in brief: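 CHO cells stably expressing human CHRM1, seeded 18 h at 37 C/5% CO2, dye-loaded 1 h at 37 C, then given compound in agonist mode; intracellular calcium fluorescence read kinetically at 1 s intervals. Fifteen concentrations, three independent runs.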

[11] = cAMP Responsive Elements (CRE) small molecule agonists, cell-based qHTS assay (AID 1963590)
Method in brief: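 CRE-bla HEK 293T cells in DMEM with 10% dialyzed FBS, NEAA, pyruvate and 25 mM HEPES were plated 18 h at 37 C/5% CO2, then exposed to compounds in DMSO for 3 h before LiveBLAzer B/G FRET substrate addition.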

[12] = cAMP Responsive Elements (CRE) small molecule antagonists, cell-based qHTS assay (AID 1963591; active = well fitted inhibition curve with a large enough effect in the signal ratio in the repeat runs, not every such curve was filed as active; the % refers to the signal ratio)
Method in brief: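 CRE-bla HEK293T cells were plated 18 h at 37 °C/5% CO2, pinned with compound in DMSO, then stimulated with NKH477 at 0.25 uM final for 3 h. LiveBLAzer B/G FRET substrate was added and plates incubated 2 h at room temperature.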

[13] = target: Beta-2 adrenergic receptor (Homo sapiens) (UniProt P07550); experiment: Adrenergic beta2 receptor (ADRB2) small molecule antagonists, cell-based qHTS assay (AID 1963592); also: series mostly up to about 92 µM; nearly all actives have a fitted effect of over 50% in size
Beta-2 adrenergic receptor (Homo sapiens), sequence (P07550 whole entry, looked up): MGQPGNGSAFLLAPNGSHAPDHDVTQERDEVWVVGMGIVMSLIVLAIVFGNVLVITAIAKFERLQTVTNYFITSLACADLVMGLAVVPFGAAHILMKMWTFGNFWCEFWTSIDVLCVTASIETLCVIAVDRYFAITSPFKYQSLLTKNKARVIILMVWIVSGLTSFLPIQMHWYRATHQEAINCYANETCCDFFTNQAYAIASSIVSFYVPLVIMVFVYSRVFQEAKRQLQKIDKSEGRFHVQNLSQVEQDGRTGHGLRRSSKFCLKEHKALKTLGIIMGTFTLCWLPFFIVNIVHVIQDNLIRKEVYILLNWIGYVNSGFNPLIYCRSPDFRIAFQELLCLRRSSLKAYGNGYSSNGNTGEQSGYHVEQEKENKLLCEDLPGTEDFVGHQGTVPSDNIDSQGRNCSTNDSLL
Method in brief: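 Cells (CHO, stable ADRB2 overexpression) incubated 18-20hr at 37C; compounds added from DMSO; agonist mix (1nM isoproterenol, 100uM IBMX, 25uM Ro-20-1724) added; 0.5hr RT; d2-cAMP and anti-cAMP-cryptate added; 1hr RT; 665/615 nm read.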

[14] = target: D(2) dopamine receptor (Homo sapiens) (UniProt P14416); experiment: Dopamine D2 receptor (DRD2) small molecule agonists, cell-based qHTS assay (AID 1963594); also: nearly all actives have a fitted effect of over 35% in size
D(2) dopamine receptor (Homo sapiens), sequence (P14416 whole entry, looked up): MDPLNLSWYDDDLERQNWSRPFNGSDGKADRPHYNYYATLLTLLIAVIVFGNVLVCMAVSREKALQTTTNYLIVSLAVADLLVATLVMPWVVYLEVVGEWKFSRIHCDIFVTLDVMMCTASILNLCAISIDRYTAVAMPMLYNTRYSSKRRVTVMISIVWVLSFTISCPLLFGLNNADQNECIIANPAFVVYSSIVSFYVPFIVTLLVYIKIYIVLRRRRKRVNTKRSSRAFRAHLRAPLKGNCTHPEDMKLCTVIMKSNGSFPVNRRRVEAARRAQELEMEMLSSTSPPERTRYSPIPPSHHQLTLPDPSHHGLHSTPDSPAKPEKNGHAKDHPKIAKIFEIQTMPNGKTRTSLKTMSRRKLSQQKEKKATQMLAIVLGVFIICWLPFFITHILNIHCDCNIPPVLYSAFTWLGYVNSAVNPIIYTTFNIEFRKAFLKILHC
Method in brief: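 cAMP accumulation in DRD2-HEK293 cells measured by HTRF after 1 h detection; compounds added 10 min before NKH477 (200nM […]) forskolin-analogue stimulation, 30 min at room temperature, with Ro20-1724 present at 0.1 mM final.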

[15] = target: D(2) dopamine receptor (Homo sapiens) (UniProt P14416); experiment: Dopamine D2 receptor (DRD2) small molecule antagonists, cell-based qHTS assay (AID 1963595; active = well fitted inhibition curve with a large enough effect in the signal ratio in the repeat runs, with a control signal flat; the % refers to the signal ratio)
Method in brief: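 HEK293 cells stably expressing DRD2 were preincubated with 0.1 mM Ro20-1724, then with compound for 10 min at room temperature. Cells were stimulated with 200 nM NKH477 plus 12 nM quinpirole for 30 min, and cAMP was read by HTRF.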

[16] = p53 small molecule agonists, cell-based qHTS assay with human liver microsomes (AID 1963577);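 also: p53 response element beta-lactamase reporter cells with liver microsomes plus NADPH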
Method in brief: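 HLM-supplemented p53RE-bla reporter assay: 16 h compound exposure at 37 C, microsomes and NADPH each 0.5 mg/mL final, read by fluorescence intensity.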

[17] = p53 small molecule agonists, cell-based qHTS assay with rat liver microsomes (AID 1963578)
Method in brief: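 Quantitative HTS of the Tox21 10K library: p53RE-bla cells, rat liver microsomes plus NADPH at 0.5 mg/mL final each, 16 h at 37 C, beta-lactamase fluorescence detection.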

[18] = p53 small molecule agonists, cell-based qHTS assay with rat liver microsomes: qHTS cell viability counter screen (AID 1963580); also: nearly all actives have a fitted effect of over 45% in size
Method in brief: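 Intracellular ATP, by CellTiter-Glo luminescence, defines viability. HCT-116 p53RE-bla cells, 4,000 per well, were compound-treated in the presence of rat liver microsomes and NADPH for 16 h at 37 C.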

[19] = p53 small molecule agonists, cell-based qHTS assay (AID 1963582; active = well fitted activation curve with a large enough effect in the signal ratio in the repeat runs, not every such curve was filed as active; the % refers to the signal ratio)
Method in brief: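 p53RE-bla beta-lactamase reporter cells rested 5 h at 37 C/5% CO2, then received compounds in DMSO by pin transfer and were incubated 16 h at 37 C. LiveBLAzer B/G FRET substrate was loaded for 2 h at room temperature before fluorescence reading.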
% is scaled to controls: 0 for no effect and ±100 for the full control effect.

N#CC(O)c1ccccc1 (configuration not stated)
inactive: Potency [1] | Potency [2] | Potency [3] | Potency [4] | Potency [5] | Potency [6] | Potency [7] | Potency [8] | Potency [9] | Potency [10] | Potency [11] | Potency [12] | Potency [13] | Potency [14] | Potency [15]

O=C1c2ccccc2C(=O)c2ccccc21
inactive: activity change, negative = cytotoxicity [1] 8.6% [at 19 µM] | activity change [2] -0.0358% [at 11.8 µM, active compounds read high] | activation [3] 8.4% [at 15.8 µM] | activation [16] 1.15% [at 13.5 µM] | activation [17] -4.38% [at 13.6 µM] | activity change, negative = cytotoxicity [5] 2.91% [at 13.5 µM] | activity change, negative = cytotoxicity [18] 1.32% [at 13.5 µM] | activity change, negative = cytotoxicity [6] 5.09% [at 13.5 µM] | activation [19] -1.94% [at 13.5 µM] | activation [8] -4.26% [at 15.9 µM] | activity, negative = inhibition [9] 2.2% [at 12.6 µM] | activation [11] -2.22% [at 19 µM] | activity change, negative = inhibition [12] -5.21% [at 18.9 µM] | activation [14] -2.1% [at 19 µM] | activity change, negative = inhibition [15] -1.46% [at 18.9 µM]

CCNC(=O)NC(=O)/C(C#N)=N/OC
inactive: Potency [1] | Potency [2] | Potency [3] | Potency [4] | Potency [18] | Potency [6] | Potency [7] | Potency [8] | Potency [9] | Potency [10] | Potency [12] | Potency [14] | Potency [15]

CCC/C(=N\OCC)C1=C(O)CC(CC(C)SCC)CC1=O (configuration not stated)
inactive: Potency [1] | Potency [2] | Potency [3] | Potency [16] | Potency [17] | Potency [5] | Potency [18] | Potency [6] | Potency [19] | Potency [7] | Potency [8] | Potency [9] | Potency [10] | Potency [13] | Potency [14] | Potency [15]

Cc1cc(C)nc(Nc2ccccc2)n1
inactive: Potency [1] | Potency [2] | Potency [3] | Potency [16] | Potency [17] | Potency [5] | Potency [18] | Potency [19] | Potency [7] | Potency [8] | Potency [10] | Potency [11] | Potency [13] | Potency [14]

CCOP(O)OCC
inactive: Potency [1] | Potency [2] | Potency [3] | Potency [4] | Potency [18] | Potency [6] | Potency [7] | Potency [8] | Potency [9] | Potency [11] | Potency [12] | Potency [13] | Potency [14] | Potency [15]

Oc1cccc(Cl)c1Cl
inactive: Potency [1] | Potency [2] | Potency [3] | Potency [16] | Potency [17] | Potency [5] | Potency [18] | Potency [6] | Potency [19] | Potency [7] | Potency [8] | Potency [9] | Potency [10] | Potency [11] | Potency [13] | Potency [14] | Potency [15]

CCN(CC)C(C)C(=O)c1ccccc1 (configuration not stated)
inactive: Potency [1] | Potency [2] | Potency [3] | Potency [4] | Potency [18] | Potency [6] | Potency [8] | Potency [9] | Potency [10] | Potency [11] | Potency [12] | Potency [14] | Potency [15]

CNN
inactive: Potency [1] | Potency [2] | Potency [3] | Potency [4] | Potency [18] | Potency [6] | Potency [7] | Potency [9] | Potency [10] | Potency [11] | Potency [12] | Potency [13] | Potency [14] | Potency [15]

COc1ccc2c(c1OC)CN1CCc3cc4c(cc3C1C2)OCO4 (configuration not stated)
inactive: Potency [1] | Potency [2] | Potency [3] | Potency [16] | Potency [17] | Potency [5] | Potency [18] | Potency [6] | Potency [19] | Potency [7] | Potency [8] | Potency [9] | Potency [10] | Potency [12] | Potency [15]

CCC#N
inactive: Potency [1] | Potency [2] | Potency [3] | Potency [4] | Potency [5] | Potency [18] | Potency [6] | Potency [8] | Potency [9] | Potency [10] | Potency [11] | Potency [12] | Potency [13] | Potency [14] | Potency [15]

CCN[C@@H](C)Cc1cccc(C(F)(F)F)c1
inactive: Potency [1] | Potency [2] | Potency [3] | Potency [4] | Potency [5] | Potency [18] | Potency [11] | Potency [12] | Potency [15]

CCCSP(=S)(OCC)Oc1ccc(SC)cc1 (configuration not stated)
inactive: Potency [1] | Potency [2] | Potency [3] | Potency [4] | Potency [18] | Potency [6] | Potency [19] | Potency [7] | Potency [8] | Potency [9] | Potency [10] | Potency [11] | Potency [12] | Potency [13] | Potency [14] | Potency [15]

CO/C=C(/C(=O)OC)c1ccccc1Oc1cc(Oc2ccccc2C#N)ncn1
inactive: Potency [2] | Potency [3] | Potency [4] | Potency [8] | Potency [9] | Potency [10]
active: Potency [1] 6.11 µM

C[C@]12CC[C@@H](O)C[C@@H]1CC[C@@H]1[C@@H]2CC[C@]2(C)C(=O)CC[C@@H]12
inactive: Potency [1] | Potency [2] | Potency [3] | Potency [16] | Potency [5] | Potency [18] | Potency [19] | Potency [11] | Potency [12] | Potency [14] | Potency [15]

Cc1ccc(S(=O)(=O)N[C@@H](CCCCN)C(=O)CCl)cc1
inactive: Potency [1] | Potency [2] | Potency [3] | Potency [4] | Potency [5] | Potency [18] | Potency [6] | Potency [8] | Potency [9] | Potency [11] | Potency [12] | Potency [13] | Potency [14] | Potency [15]

CNC(=O)O/N=C(\C)C(C)S(C)(=O)=O (configuration not stated)
active: Potency [5] 316 µM
inactive: Potency [1] | Potency [2] | Potency [3] | Potency [18] | Potency [6] | Potency [7] | Potency [8] | Potency [9] | Potency [10] | Potency [11] | Potency [12] | Potency [13] | Potency [14] | Potency [15]

CCCCn1cc[n+](C)c1.[Cl][Fe-]([Cl])([Cl])[Cl]
inactive: Potency [1] | Potency [2] | Potency [3] | Potency [4] | Potency [6] | Potency [7] | Potency [8] | Potency [9] | Potency [10] | Potency [11] | Potency [12] | Potency [13] | Potency [14] | Potency [15]
